# In publication PMC7862700, “An all-to-all approach to the identification of sequence-specific readers for epigenetic DNA modifications on cytosine”:
# What was measured:
# Experiment in all cases: DAPPL (digital affinity profiling via proximity ligation, sequencing); 10 mM Tris-HCl pH 7.5, 50 mM NaCl, 1 mM DTT, 4% glycerol, room temperature, 30 min; GST-TFs on glutathione beads, 16-mer random dsDNA library, 0.1% formaldehyde crosslink after washing; high values mean tight binding
# FEV = molecular target: T1, FEV (Homo sapiens, UniProt Q99581 1-238); details: protein: recombinant; tags: N-terminal GST; dsDNA, one strand shown
# T1 sequence: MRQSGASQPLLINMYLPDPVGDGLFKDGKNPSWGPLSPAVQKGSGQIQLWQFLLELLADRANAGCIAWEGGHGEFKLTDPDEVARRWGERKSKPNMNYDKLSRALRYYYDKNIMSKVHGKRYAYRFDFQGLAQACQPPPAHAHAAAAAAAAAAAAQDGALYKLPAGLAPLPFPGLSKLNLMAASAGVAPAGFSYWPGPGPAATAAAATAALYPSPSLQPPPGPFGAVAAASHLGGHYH
# How it was run: (§1)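 Yeast served to express human transcription factors as GST fusions, which were then captured on glutathione beads and labelled with DNA barcodes. Pooled with a tag-only sample, they were incubated with 200 nmole of a 16-mer random double-stranded DNA library for 30 min at room temperature in Tris/NaCl/DTT/glycerol buffer, washed, crosslinked with 0.1% formaldehyde, ligated by proximity, amplified by PCR and sequenced. Dividing each hexamer's read frequency for a factor by its frequency for the tag-only sample gives the binding signal.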
# ETV5 = ETV5 (Homo sapiens, UniProt P41161 1-510); details: protein: recombinant; tags: N-terminal GST; dsDNA, one strand shown
# Sequence of ETV5 (P41161 whole entry): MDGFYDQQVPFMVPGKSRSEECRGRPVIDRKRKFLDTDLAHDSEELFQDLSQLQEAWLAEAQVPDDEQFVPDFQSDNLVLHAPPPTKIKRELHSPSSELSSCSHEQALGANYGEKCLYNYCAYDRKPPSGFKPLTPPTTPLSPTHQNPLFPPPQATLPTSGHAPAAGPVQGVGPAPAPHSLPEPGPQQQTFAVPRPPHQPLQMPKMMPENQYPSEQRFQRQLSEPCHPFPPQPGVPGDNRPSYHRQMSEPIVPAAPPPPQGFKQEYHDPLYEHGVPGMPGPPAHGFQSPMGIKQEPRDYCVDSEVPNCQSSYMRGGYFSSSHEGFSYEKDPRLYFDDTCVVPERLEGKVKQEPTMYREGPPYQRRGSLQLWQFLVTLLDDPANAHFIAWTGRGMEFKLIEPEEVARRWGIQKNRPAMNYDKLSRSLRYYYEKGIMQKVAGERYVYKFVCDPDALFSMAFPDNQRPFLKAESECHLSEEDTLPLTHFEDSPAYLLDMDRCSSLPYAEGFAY
# How it was run: as §1
# HSF1 = HSF1 (Homo sapiens, UniProt Q00613 1-529); details: protein: recombinant; tags: N-terminal GST; chain copies: 3; dsDNA, one strand shown
# Sequence of HSF1 (Q00613 whole entry): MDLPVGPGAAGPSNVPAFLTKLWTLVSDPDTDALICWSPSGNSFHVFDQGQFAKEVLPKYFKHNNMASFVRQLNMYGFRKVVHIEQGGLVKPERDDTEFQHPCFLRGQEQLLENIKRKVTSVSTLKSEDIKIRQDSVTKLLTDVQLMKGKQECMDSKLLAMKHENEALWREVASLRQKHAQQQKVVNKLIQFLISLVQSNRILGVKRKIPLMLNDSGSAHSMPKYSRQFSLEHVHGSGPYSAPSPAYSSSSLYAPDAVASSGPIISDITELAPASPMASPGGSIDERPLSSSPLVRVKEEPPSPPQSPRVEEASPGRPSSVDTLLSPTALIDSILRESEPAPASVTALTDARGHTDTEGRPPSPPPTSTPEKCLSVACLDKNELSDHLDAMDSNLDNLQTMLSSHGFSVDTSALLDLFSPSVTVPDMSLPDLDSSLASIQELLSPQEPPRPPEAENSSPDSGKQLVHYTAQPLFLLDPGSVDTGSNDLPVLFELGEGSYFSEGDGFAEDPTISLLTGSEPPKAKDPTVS
# How it was run: as §1
# SPIC = molecular target: T2, SPIC (Homo sapiens, UniProt Q8N5J4 1-248); details: protein: recombinant; tags: N-terminal GST; dsDNA, one strand shown
# T2 sequence: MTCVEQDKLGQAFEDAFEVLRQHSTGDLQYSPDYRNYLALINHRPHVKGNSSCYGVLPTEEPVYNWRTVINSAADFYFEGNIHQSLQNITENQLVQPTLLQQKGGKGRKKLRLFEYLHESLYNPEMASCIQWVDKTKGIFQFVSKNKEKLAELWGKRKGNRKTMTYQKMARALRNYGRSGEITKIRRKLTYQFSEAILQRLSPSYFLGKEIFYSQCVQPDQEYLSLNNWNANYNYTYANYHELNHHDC
# How it was run: as §1
# ELF4 = ELF4 (Homo sapiens, UniProt Q99607 1-663); details: protein: recombinant; tags: N-terminal GST; dsDNA, one strand shown
# Sequence of ELF4 (Q99607 whole entry): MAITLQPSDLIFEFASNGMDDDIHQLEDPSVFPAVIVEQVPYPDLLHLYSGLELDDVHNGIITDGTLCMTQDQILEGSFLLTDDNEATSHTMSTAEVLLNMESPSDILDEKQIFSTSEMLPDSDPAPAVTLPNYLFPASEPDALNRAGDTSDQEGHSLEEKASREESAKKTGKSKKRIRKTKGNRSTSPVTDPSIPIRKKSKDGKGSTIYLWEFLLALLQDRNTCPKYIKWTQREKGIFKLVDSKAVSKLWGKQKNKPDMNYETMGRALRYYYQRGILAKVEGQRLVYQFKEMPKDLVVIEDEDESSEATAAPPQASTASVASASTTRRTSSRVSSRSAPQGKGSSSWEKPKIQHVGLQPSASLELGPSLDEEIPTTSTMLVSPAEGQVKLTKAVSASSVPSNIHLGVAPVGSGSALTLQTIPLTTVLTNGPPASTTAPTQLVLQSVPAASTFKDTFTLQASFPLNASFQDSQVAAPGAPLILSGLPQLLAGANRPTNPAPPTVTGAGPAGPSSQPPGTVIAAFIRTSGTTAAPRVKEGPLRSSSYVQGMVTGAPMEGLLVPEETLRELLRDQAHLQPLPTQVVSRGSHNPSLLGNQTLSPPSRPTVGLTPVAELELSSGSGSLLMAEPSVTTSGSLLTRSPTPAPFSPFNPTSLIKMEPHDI
# How it was run: as §1
# ELK4 = molecular target: T3, ELK4 (Homo sapiens, UniProt P28324-2 1-405); details: protein: recombinant; tags: N-terminal GST; dsDNA, one strand shown
# T3 sequence: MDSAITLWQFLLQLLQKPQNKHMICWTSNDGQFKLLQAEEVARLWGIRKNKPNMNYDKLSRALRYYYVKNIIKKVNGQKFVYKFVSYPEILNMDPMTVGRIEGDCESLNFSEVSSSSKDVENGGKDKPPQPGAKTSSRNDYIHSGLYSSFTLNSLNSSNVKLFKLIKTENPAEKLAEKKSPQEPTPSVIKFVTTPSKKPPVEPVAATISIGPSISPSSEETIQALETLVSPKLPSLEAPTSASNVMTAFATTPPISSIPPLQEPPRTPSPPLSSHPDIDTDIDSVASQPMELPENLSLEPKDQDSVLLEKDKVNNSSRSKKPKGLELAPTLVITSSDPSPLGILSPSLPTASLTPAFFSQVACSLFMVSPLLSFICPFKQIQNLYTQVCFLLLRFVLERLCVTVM
# How it was run: as §1
# ETV2 = molecular target: T4, ETV2 (Homo sapiens, UniProt O00321 1-342); details: protein: recombinant; tags: N-terminal GST; dsDNA, one strand shown
# T4 sequence: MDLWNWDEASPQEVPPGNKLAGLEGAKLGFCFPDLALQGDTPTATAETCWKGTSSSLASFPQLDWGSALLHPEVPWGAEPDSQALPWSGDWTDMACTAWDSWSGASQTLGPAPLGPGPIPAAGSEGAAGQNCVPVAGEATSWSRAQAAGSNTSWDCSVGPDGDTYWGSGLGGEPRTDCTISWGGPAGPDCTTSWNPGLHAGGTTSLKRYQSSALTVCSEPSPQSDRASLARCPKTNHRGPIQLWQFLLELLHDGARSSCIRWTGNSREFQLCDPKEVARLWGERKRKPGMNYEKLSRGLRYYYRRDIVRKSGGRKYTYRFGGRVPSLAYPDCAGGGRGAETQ
# How it was run: as §1
# ELF3 = molecular target: T5, ELF3 (Homo sapiens, UniProt P78545 1-371); details: protein: recombinant; tags: N-terminal GST; dsDNA, one strand shown
# T5 sequence: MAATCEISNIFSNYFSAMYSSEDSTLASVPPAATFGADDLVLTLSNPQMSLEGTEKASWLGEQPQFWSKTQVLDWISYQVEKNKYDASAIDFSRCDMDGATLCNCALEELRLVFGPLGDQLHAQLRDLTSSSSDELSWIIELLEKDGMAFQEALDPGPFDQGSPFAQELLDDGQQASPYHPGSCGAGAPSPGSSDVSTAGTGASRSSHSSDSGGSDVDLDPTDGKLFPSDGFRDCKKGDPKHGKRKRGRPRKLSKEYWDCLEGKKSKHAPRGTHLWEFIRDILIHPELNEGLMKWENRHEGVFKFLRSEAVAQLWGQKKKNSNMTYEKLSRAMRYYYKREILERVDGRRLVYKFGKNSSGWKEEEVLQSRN
# How it was run: as §1
# CRX = CRX (Homo sapiens, UniProt O43186 1-299); details: protein: recombinant; tags: N-terminal GST; dsDNA, one strand shown
# Sequence of CRX (O43186 whole entry): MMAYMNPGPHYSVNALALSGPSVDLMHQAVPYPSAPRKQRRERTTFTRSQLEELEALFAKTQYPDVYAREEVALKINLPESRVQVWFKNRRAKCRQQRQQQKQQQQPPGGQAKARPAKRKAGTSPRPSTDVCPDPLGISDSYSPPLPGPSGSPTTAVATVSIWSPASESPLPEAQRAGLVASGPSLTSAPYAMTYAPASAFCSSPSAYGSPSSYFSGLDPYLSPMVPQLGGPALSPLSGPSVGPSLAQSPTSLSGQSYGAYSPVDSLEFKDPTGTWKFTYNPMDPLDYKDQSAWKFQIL
# How it was run: as §1
# ETV1 = ETV1 (Homo sapiens, UniProt P50549 1-477); details: protein: recombinant; tags: N-terminal GST; dsDNA, one strand shown
# Sequence of ETV1 (P50549 whole entry): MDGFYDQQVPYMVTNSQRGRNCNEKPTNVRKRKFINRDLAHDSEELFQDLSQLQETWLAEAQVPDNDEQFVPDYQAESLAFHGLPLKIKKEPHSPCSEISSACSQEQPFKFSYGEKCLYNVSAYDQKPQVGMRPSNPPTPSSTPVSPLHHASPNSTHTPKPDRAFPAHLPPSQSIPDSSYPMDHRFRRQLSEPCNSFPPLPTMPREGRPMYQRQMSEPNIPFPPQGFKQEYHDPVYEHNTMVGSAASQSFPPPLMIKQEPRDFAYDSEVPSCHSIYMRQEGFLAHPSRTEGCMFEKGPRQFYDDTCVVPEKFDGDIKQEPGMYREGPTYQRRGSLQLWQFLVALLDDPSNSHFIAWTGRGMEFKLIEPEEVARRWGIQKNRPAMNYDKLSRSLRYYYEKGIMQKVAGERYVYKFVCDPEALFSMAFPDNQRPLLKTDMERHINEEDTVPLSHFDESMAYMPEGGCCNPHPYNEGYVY
# How it was run: as §1
# ERF = molecular target: T6, ERF (Homo sapiens, UniProt P50548 1-548); details: protein: recombinant; tags: N-terminal GST; dsDNA, one strand shown
# T6 sequence: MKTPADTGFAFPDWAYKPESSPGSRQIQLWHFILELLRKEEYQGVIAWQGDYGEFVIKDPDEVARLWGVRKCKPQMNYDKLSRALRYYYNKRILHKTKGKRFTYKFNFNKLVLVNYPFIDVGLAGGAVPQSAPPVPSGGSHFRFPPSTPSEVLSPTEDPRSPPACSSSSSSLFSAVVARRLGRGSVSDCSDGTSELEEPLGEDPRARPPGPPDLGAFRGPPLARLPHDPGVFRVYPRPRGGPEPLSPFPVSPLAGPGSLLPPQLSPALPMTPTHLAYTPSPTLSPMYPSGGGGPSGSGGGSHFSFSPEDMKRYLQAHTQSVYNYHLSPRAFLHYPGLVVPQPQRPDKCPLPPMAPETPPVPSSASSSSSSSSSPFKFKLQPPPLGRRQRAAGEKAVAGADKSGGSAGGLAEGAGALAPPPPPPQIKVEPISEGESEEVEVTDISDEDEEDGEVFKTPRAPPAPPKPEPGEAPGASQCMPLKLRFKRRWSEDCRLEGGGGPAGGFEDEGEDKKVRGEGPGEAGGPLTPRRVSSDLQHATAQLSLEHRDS
# How it was run: as §1
# ETV3L = molecular target: T7, ETV3L (Homo sapiens, UniProt Q6ZN32 1-361); details: protein: recombinant; tags: N-terminal GST; dsDNA, one strand shown
# T7 sequence: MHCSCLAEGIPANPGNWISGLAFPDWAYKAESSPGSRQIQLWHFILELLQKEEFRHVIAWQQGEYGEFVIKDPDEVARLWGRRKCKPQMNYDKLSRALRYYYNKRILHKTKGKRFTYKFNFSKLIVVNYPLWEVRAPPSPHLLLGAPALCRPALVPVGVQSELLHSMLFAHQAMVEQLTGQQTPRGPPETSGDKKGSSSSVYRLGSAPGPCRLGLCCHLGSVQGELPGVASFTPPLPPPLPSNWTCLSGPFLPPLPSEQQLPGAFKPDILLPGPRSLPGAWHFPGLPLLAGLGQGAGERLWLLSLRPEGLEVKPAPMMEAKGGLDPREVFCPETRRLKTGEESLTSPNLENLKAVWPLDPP
# How it was run: as §1
# ETS2 = molecular target: T8, ETS2 (Homo sapiens, UniProt P15036 1-469); details: protein: recombinant; tags: N-terminal GST; dsDNA, one strand shown
# T8 sequence: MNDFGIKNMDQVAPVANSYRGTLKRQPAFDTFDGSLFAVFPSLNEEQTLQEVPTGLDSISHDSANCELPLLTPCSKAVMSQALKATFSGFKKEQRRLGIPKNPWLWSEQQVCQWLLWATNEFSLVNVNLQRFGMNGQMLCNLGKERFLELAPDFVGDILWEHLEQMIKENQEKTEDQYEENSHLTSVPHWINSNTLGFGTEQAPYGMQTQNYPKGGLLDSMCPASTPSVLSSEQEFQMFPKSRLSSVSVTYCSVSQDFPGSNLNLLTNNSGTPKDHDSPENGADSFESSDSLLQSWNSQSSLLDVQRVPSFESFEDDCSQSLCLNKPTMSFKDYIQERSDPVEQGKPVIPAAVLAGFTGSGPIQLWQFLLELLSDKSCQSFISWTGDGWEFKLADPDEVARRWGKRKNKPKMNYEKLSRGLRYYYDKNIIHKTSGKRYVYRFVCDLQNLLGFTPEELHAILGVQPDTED
# How it was run: as §1
# SPDEF = molecular target: T9, SPDEF (Homo sapiens, UniProt O95238 1-335); details: protein: recombinant; tags: N-terminal GST; dsDNA, one strand shown
# T9 sequence: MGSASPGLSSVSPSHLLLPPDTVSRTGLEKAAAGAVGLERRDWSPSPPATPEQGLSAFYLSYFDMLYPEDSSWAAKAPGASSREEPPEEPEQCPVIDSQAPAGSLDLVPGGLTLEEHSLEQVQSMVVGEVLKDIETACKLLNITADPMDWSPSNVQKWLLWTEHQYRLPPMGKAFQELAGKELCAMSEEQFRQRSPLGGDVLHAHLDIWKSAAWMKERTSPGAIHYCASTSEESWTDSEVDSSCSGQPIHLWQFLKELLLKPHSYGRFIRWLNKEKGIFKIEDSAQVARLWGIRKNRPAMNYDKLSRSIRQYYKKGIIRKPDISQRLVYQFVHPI
# How it was run: as §1
# ETV7 = molecular target: T10, ETV7 (Homo sapiens, UniProt Q9Y603 1-341); details: protein: recombinant; tags: N-terminal GST; dsDNA, one strand shown
# T10 sequence: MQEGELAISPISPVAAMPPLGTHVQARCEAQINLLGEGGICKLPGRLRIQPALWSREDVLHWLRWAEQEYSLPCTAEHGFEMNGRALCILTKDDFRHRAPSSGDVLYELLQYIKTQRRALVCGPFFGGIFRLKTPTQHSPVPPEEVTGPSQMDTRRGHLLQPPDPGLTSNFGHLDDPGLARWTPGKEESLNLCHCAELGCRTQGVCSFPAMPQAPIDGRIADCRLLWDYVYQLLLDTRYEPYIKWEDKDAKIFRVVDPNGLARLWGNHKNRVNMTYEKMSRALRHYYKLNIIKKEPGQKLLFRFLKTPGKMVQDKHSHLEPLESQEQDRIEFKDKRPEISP
# How it was run: as §1
# ELF5 = molecular target: T11, ELF5 (Homo sapiens, UniProt Q9UKW6-2 1-255); details: protein: recombinant; tags: N-terminal GST; dsDNA, one strand shown
# T11 sequence: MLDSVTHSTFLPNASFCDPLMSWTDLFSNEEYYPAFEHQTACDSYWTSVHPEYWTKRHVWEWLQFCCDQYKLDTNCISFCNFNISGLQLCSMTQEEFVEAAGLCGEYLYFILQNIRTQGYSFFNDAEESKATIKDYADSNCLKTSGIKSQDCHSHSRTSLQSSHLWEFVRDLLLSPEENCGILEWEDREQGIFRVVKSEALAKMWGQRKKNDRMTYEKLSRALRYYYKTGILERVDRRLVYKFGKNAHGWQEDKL
# How it was run: as §1
# ETV3 = molecular target: T12, ETV3 (Homo sapiens, UniProt P41162-2 1-143); details: protein: recombinant; tags: N-terminal GST; dsDNA, one strand shown
# T12 sequence: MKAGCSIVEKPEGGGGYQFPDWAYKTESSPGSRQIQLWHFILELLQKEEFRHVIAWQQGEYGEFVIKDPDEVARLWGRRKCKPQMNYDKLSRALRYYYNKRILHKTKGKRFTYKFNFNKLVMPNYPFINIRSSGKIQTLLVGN
# How it was run: as §1
# ETV6 = ETV6 (Homo sapiens, UniProt P41212 1-452); details: protein: recombinant; tags: N-terminal GST; dsDNA, one strand shown
# Sequence of ETV6 (P41212 whole entry): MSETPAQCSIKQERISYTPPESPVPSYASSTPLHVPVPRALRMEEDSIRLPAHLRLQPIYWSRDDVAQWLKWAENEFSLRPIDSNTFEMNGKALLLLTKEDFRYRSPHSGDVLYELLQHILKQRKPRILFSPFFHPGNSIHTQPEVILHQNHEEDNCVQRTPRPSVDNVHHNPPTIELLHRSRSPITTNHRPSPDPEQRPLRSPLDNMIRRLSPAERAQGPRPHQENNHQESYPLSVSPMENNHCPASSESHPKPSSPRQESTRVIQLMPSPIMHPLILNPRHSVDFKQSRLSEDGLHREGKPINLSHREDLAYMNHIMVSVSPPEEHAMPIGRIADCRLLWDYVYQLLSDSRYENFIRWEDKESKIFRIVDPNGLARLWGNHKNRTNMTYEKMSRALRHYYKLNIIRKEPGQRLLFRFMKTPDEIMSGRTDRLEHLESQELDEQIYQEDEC
# How it was run: as §1
sequence,measurement,setting,value
TCCACA,binding signal,FEV,"1.21 fold enrichment (6-mer frequency, TF over GST control)"
same,binding signal,ETV5,"1.25 fold enrichment (6-mer frequency, TF over GST control)"
same,binding signal,HSF1,"1.36 fold enrichment (6-mer frequency, TF over GST control)"
same,binding signal,SPIC,"1.31 fold enrichment (6-mer frequency, TF over GST control)"
same,binding signal,ELF4,"1.27 fold enrichment (6-mer frequency, TF over GST control)"
same,binding signal,ELK4,"1.25 fold enrichment (6-mer frequency, TF over GST control)"
same,binding signal,ETV2,"1.17 fold enrichment (6-mer frequency, TF over GST control)"
same,binding signal,ELF3,"1.22 fold enrichment (6-mer frequency, TF over GST control)"
same,binding signal,CRX,"1.1 fold enrichment (6-mer frequency, TF over GST control)"
same,binding signal,ETV1,"1.15 fold enrichment (6-mer frequency, TF over GST control)"
same,binding signal,ERF,"1.31 fold enrichment (6-mer frequency, TF over GST control)"
same,binding signal,ETV3L,"1.24 fold enrichment (6-mer frequency, TF over GST control)"
same,binding signal,ETS2,"1.29 fold enrichment (6-mer frequency, TF over GST control)"
same,binding signal,SPDEF,"1.25 fold enrichment (6-mer frequency, TF over GST control)"
same,binding signal,ETV7,"1.17 fold enrichment (6-mer frequency, TF over GST control)"
same,binding signal,ELF5,"1.13 fold enrichment (6-mer frequency, TF over GST control)"
same,binding signal,ETV3,"1.2 fold enrichment (6-mer frequency, TF over GST control)"
same,binding signal,ETV6,"1.25 fold enrichment (6-mer frequency, TF over GST control)"
